Experimental data: PubChem BioAssay
The source made the active and inactive calls. Unless noted, the rule behind the calls is not given here.

Key:
[1] = tested on: XIP peptide (Xip251-270) binding; assay: XIP fragment 251-270 binding compounds – biochemical, small-molecule microarray, fluorescence 635/667 nm, 0.1 µg/mL protein, primary screen (AID 1182); conditions: fluorescent protein binding, 635 nm, higher = more signal, called active from +8 up or from −8 down
XIP peptide (Xip251-270) = assay: compounds binding XIP fragment 251-270 – biochemical, small-molecule microarray, fluorescence 635/667 nm, 0.5 µg/mL protein, primary screen (AID 1183); conditions: fluorescence 635 nm, higher = more signal
[2] = blood-stage malaria parasite viability loss – strain 3D7, DAPI fluorescence, 100 nL, primary screen (AID 1184);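 note: parasites grown inside human red blood cells in medium with human serum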; conditions: P. falciparum 3D7 growth, 3 d, higher = more signal
[3] = molecular target: Homeobox protein Hox-A13 (Mus musculus) (UniProt Q62424); assay: disruptors of Hoxa13 oligonucleotide interaction – biochemical, fluorescence polarization, labeled oligonucleotide, primary screen (AID 1185); conditions: Hoxa13:DNA binding, 15 min, higher = more signal, called active from +8 up or from −8 down
Sequence of Homeobox protein Hox-A13 (Mus musculus) (Q62424 whole entry, looked up): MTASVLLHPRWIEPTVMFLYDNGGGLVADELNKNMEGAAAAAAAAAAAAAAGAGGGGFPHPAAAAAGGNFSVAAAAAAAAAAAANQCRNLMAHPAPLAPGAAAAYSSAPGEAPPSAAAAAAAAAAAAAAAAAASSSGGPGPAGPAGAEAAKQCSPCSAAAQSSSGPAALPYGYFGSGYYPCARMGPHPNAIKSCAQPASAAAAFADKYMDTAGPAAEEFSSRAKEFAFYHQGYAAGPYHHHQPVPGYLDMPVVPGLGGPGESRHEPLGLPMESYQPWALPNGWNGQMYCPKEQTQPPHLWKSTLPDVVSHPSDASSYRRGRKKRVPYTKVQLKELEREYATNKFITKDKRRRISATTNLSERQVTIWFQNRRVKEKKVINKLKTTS

[4] = blockers of DNA damage checkpoint Chk1 activation – imaging, HeLa, hydroxyurea, phospho-Chk1 antibody, percent positive cells, primary screen (AID 1186); conditions: hydroxyurea-induced phospho-Chk1 immunofluorescence imaging, higher = more signal
[5] = blockers of DNA damage checkpoint Chk1 activation – imaging, HeLa, hydroxyurea, phospho-Chk1 nuclear intensity, primary screen (AID 1187); conditions: hydroxyurea-induced phospho-Chk1 immunofluorescence imaging, higher = more signal

SMILES	composite z-score [1]	composite z-score (XIP peptide (Xip251-270))	z-score [2]	z-score [3]	z-score [4]	z-score [5]
CC(C)N1CC=CC23O[C@@H]4C=CCCOC(=O)C4[C@H]2C(=O)N(CCCO)[C@@H]3C1=O (stereo not given in full)	0.431 (inactive)	0.598	-2.07	-4.97 (inactive)	-0.0561 (inactive)	-0.12 (inactive)
COc1cc2c(cc1O)C=[N+](Cc1sc3ccccc3c1Cl)CC2	0.669 (inactive)	0.133	-1.84	-5.22 (inactive)	0.399 (inactive)	0.9 (inactive)
COCC(=C=CC[C@H](O)c1ccccc1OCCO)C[C@H](O)c1ccccn1	-0.488 (inactive)	0.0608	-0.259	-4.52 (inactive)	-2.25 (inactive)	-1.6 (inactive)
C#CCN(Cc1ccccc1Br)[C@H](/C=C/c1ccccc1)[C@@H](O)Cc1ccccc1	-0.368 (inactive)	-0.115	-0.717	-0.384 (inactive)	-0.162 (inactive)	0.103 (inactive)
Cc1ccc(F)cc1S(=O)(=O)N[C@@H]1CCN(Cc2ccc(Br)cc2)C1	-0.238 (inactive)	-0.192	-0.999	-5.43 (inactive)	0.0663 (inactive)	-0.335 (inactive)
CCCCCN1CC=CC23O[C@@H]4/C=C\CCC(C)OC(=O)C4[C@H]2C(=O)N(C(CO)C(C)C)[C@@H]3C1=O (stereo not given in full)	0.733 (inactive)	0.761	-1.07	-5.72 (inactive)	-0.584 (inactive)	-0.113 (inactive)
CC[C@@H]1O[Si](C(C)C)(C(C)C)c2c1cc(-c1cc(C)c(OC)c(C)c1)nc2-c1ccc(Oc2ccccc2)cc1	-0.162 (inactive)	-0.22	0.0977	-1.52 (inactive)	-0.557 (inactive)	-0.461 (inactive)
[N-]=[N+]=Nc1ccccc1C[C@]1(C(=O)N2CCOCC2)COC(c2ccc(OCCCO)cc2)=N1	0.373 (inactive)	0.666	-2.03	-6.82 (inactive)	-0.488 (inactive)	-0.338 (inactive)
COC(=O)c1c(CC[C@@H](CO)NC(=O)N2CCC[C@H]2Cn2cc(C3(O)CCCCC3)nn2)oc(C(C)=O)c1C(=O)OC	0.812 (inactive)	0.499	-0.373	-4.77 (inactive)	-0.125 (inactive)	-0.0208 (inactive)
C=CCC(OC(C)=O)[C@@H]1[C@@H](N(Cc2cccc3ccccc23)C(=O)Cc2ccc(OC)cc2)c2cc(OCCCO)ccc2N1C(=O)c1ccc(-c2ccccc2)cc1 (stereo not given in full)	0.377 (inactive)	0.309	-2.3	-1.94 (inactive)	0.577 (inactive)	-0.13 (inactive)
CN(C)C(=O)[C@@]1(Cc2ccccc2CN=[N+]=[N-])N=C(c2ccc(OCCCO)cc2)O[C@H]1c1ccccc1N=[N+]=[N-]	0.458 (inactive)	0.822	-2.02	-0.638 (inactive)	-0.0351 (inactive)	-0.336 (inactive)
CCCCC(CC)C(O)C1C=CC2C(=O)N(C)C(=O)C2N1Nc1ccccc1 (stereo not given)	-0.12 (inactive)	0.298	0.537	-4.08 (inactive)	0.168 (inactive)	-0.174 (inactive)
CCCCCN1CC=CC23O[C@@H]4C=CCCOC(=O)C4[C@H]2C(=O)N(CCCCCCO)[C@@H]3C1=O (stereo not given in full)	0.592 (inactive)	-0.199	-0.103	-4.59 (inactive)	-0.0991 (inactive)	0.155 (inactive)
CCN(CC)c1ccc(N2CC=CC34O[C@@H]5/C=C\CCCOC(=O)C5[C@H]3C(=O)N(C(C)CO)[C@@H]4C2=O)cc1 (stereo not given in full)	-0.322 (inactive)	0.213	0.226	-5.97 (inactive)	0.296 (inactive)	0.804 (inactive)
C=CCC(OC(C)=O)[C@@H]1[C@@H](N(Cc2cccc3ccccc23)C(=O)Cc2ccc(F)cc2)c2cc(OCCCO)ccc2N1C(=O)c1ccc2ccccc2c1 (stereo not given in full)	-1.12 (inactive)	-0.277	-1.85	-1.39 (inactive)	-0.457 (inactive)	-0.395 (inactive)
CC(C)NC(=O)[C@@]1(C)c2ccccc2C(=O)N(Cc2ccc(OC(F)(F)F)cc2)[C@H]1c1ccc(CO)cc1	0.697 (inactive)	0.836	-1.75	-3.07 (inactive)	-0.0939 (inactive)	-0.0444 (inactive)
CN(C)CCCCCCNC(=O)[C@@H]1C[C@@H]2C(=O)N3CCC[C@H]3C(=O)N2[C@@H]1c1cccc(OCCO)c1	2.52 (inactive)	0.872	0.517	-2.94 (inactive)	0.0537 (inactive)	-0.055 (inactive)
COC(=O)[C@@]1(Cc2ccc(OC)cc2)[C@H]2c3cc(C(=O)N4CCCC4)n(CCc4c[nH]c5ccc(O)cc45)c3C[C@H]2CN1C(=O)c1ccccc1	0.903 (inactive)	0.864	-1.44	-4.21 (inactive)	0.336 (inactive)	0.258 (inactive)
CC(C)[Si](C#CCCCC#N)(O[C@H](c1ccccc1)c1cn(Cc2ccccc2)nn1)C(C)C	0.206 (inactive)	0.391	0.559	-1.61 (inactive)	-0.727 (inactive)	-0.29 (inactive)
COC(=O)C/C=C/C[C@]1(O)C(=O)N(C)c2ccccc21	0.0625 (inactive)	0.804	-0.306	-1.32 (inactive)	-0.866 (inactive)	-0.467 (inactive)
COc1ccc(CCNC(=O)[C@@H]2c3ccccc3C(=O)N(C3CCCCC3)[C@H]2c2ccc(CO)cc2)cc1	0.09 (inactive)	0.658	-1.76	-3.32 (inactive)	0.183 (inactive)	-0.0923 (inactive)
COc1ccc([Si](C)(C)[C@@H]2[C@@H](CCO)O[C@]3(C(=O)N(Cc4ccccc4)c4ccc(N5CCOC5=O)cc43)[C@H]2C)cc1	0.849 (inactive)	0.869	-2.79	-1.94 (inactive)	-1.29 (inactive)	-1.14 (inactive)
CC(=O)NCCCC[C@@H]1NC(=O)[C@@H]2C[C@H](C(=O)NCCCCCN)[C@H](c3cccc(OCCO)c3)N2C1=O	0.845 (inactive)	0.878	0.0297	-2.54 (inactive)	-1.16 (inactive)	-0.913 (inactive)
COCCOC(=O)N1C(=O)[C@@]2(c3cc(C#CC4(O)CCCCCC4)ccc31)[C@H](C(=O)N1CCc3cc(OC)c(OC)cc3C1)[C@H]1C(=O)O[C@H](c3ccccc3)[C@H](c3ccccc3)N1[C@@H]2c1ccc(OCCO)cc1	0.402 (inactive)	0.62	-2.25	2.15 (inactive)	-0.149 (inactive)	-0.247 (inactive)
COCCOC(=O)N1C(=O)[C@@]2(c3cc(C#CCCO)ccc31)[C@H](C(=O)Nc1nc3ccccc3s1)[C@H]1C(=O)O[C@H](c3ccccc3)[C@H](c3ccccc3)N1[C@@H]2c1ccc(O)cc1	3.02 (inactive)	0.765	-1.45	-3.01 (inactive)	-0.225 (inactive)	-0.445 (inactive)
